In PubChem BioAssay (EPA / NIEHS):
Several values for one entry are separate records, joined by “and”; a condition that tells them apart may be missing. Equal entries are not always repeated. Records with an inconclusive call do not appear. Activity calls are given as the source filed them. Rule for the calls, unless noted: active = hit-call score of the fitted dose curve at least 0.9, where 1 is the maximum; inactive = score below 0.9.

Experiments:
[1] = target: Hypoxia-inducible factor 1-alpha (Homo sapiens) (UniProt Q16665); test: ATG_HIF1a_CIS: Attagene CIS-FACTORIAL HepG2 Assay for human Hypoxia Inducible Factor 1 (HIF1A) (AID 2282951); conditions: HepG2 Attagene cis-factorial HIF1a reporter transcription; actives raise or lower the signal
Hypoxia-inducible factor 1-alpha (Homo sapiens), sequence (Q16665 whole entry, looked up): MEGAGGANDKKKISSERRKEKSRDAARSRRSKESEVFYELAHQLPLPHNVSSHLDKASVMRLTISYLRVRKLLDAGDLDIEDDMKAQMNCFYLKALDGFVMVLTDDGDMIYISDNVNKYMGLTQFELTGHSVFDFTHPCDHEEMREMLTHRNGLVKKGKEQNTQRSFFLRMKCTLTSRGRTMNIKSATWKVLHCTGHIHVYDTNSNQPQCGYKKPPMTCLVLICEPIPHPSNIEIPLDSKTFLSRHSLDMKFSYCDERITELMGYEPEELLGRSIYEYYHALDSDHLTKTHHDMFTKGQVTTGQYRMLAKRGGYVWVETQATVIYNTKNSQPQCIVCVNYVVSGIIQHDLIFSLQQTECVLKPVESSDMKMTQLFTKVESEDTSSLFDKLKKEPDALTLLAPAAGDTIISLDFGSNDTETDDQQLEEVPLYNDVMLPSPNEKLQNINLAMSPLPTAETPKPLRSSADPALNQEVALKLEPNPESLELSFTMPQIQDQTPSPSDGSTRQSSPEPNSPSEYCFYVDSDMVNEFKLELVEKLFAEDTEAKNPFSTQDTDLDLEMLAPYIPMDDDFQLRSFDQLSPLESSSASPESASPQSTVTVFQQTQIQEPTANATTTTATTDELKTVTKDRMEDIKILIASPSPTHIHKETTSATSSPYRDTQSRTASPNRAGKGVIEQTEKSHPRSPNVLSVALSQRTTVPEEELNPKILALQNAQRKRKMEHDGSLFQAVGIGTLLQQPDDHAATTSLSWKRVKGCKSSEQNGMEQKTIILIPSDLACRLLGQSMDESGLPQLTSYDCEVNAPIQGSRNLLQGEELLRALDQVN
How it was run: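 In this multiplexed cell assay, HepG2 cells bearing transfected cis reporters are dosed for 24 h and reporter mRNA is read by RT-PCR plus capillary electrophoresis; signal increases and decreases are both scored against DMSO.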

[2] = target: Hepatocyte nuclear factor 6 (Homo sapiens) (UniProt Q9UBC0); test: ATG_HNF6_CIS: Attagene CIS-FACTORIAL HepG2 Assay for human Hepatocyte Nuclear Factor 6 (HNF6) (AID 2282952); conditions: HepG2 Attagene cis-factorial HNF6 reporter transcription; actives raise or lower the signal
Hepatocyte nuclear factor 6 (Homo sapiens), sequence (Q9UBC0 whole entry, looked up): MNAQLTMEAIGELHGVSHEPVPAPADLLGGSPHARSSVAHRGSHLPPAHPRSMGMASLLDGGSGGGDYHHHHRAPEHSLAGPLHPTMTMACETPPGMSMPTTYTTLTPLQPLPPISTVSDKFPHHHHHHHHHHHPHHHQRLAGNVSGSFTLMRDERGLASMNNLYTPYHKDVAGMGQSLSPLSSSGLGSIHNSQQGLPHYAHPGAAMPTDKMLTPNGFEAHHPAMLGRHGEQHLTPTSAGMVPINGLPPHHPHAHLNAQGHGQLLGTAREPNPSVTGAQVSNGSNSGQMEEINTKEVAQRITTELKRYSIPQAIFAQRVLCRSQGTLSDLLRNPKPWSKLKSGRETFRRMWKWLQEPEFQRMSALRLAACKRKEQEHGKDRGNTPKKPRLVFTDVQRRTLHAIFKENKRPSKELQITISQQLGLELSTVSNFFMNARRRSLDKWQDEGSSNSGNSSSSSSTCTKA
How it was run: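 Multiplexed mRNA reporter assay in transfected HepG2; 24 h dosing; RT-PCR plus capillary electrophoresis fluorescence; DMSO-referenced bidirectional curve fitting.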

[3] = target: Heat shock factor protein 1 (Homo sapiens) (UniProt Q00613); test: ATG_HSE_CIS: Attagene CIS-FACTORIAL HepG2 Assay for human Heat Shock Transcription Factor 1 (HSE) (AID 2282953); conditions: HepG2 HSE cis-reporter, Attagene RNA transcription; actives raise or lower the signal
Heat shock factor protein 1 (Homo sapiens), sequence (Q00613 whole entry, looked up, the tested form may be a part): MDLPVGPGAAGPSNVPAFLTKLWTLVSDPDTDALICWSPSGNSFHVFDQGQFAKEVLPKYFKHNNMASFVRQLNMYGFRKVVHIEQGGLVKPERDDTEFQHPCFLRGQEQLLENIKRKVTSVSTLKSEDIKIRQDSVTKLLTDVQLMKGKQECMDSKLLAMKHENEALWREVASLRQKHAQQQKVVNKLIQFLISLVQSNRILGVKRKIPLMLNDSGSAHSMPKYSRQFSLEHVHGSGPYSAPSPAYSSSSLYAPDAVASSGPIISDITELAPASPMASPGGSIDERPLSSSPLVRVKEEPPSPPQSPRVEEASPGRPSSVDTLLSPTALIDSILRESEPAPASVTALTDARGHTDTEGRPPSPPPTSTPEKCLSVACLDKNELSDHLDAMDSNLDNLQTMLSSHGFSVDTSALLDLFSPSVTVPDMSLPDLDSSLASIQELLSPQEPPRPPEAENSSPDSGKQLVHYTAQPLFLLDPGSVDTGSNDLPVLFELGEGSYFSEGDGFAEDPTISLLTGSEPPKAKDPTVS
How it was run: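 Read-out: fluorescence of reporter-specific RT-PCR fragments separated by capillary electrophoresis. HepG2 carrying transfected cis-element reporter units; 24 h dosing; activity fitted in both directions relative to DMSO baseline.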

[4] = ATG_PBREM_CIS: Attagene CIS-FACTORIAL HepG2 Assay for human Phenobarbital-responsive Enhancer Module (PBREM) (AID 2282955); conditions: HepG2 PBREM cis-reporter, Attagene multiplexed transcription; actives raise or lower the signal
How it was run: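 After a 24 h incubation with test chemical, transfected HepG2 cells yield total RNA; reporter-specific RT-PCR products are fluorescently labelled, HpaI-digested and resolved by capillary electrophoresis against ROX size standards.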

[5] = target: Paired box protein Pax-6 (Homo sapiens) (UniProt P26367); test: ATG_Pax6_CIS: Attagene CIS-FACTORIAL HepG2 Assay for human Paired Box 6 (PAX6) (AID 2282956); conditions: HepG2 CIS-FACTORIAL PAX6 reporter transcription, RNA readout; actives raise or lower the signal
Paired box protein Pax-6 (Homo sapiens), sequence (P26367 whole entry, looked up): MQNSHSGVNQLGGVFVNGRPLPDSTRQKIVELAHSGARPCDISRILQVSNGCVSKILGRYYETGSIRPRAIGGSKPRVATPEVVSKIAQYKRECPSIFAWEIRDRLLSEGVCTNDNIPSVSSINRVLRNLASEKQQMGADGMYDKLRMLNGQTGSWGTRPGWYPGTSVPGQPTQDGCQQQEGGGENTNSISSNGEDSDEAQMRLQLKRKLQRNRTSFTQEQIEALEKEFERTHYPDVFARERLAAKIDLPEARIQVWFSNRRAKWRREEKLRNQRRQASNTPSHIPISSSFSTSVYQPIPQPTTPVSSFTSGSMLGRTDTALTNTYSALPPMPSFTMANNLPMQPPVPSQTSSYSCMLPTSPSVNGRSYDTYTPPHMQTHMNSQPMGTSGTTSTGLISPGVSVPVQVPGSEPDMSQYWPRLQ
How it was run: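 After twenty-four hours of chemical exposure, transfected HepG2 cells are harvested for RNA. Cis-promoter reporter transcripts are amplified, fluorescently labelled and sized by capillary electrophoresis, with gain and loss of signal scored against DMSO.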

[6] = ATG_PXRE_CIS: Attagene CIS-FACTORIAL HepG2 Assay for human Pregnane X Receptor Element (PXRE) (AID 2282957); conditions: HepG2 Attagene CIS-FACTORIAL PXRE reporter, mRNA; actives raise or lower the signal
How it was run: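 Cells: HepG2, transiently transfected reporter units under cis promoter control. Exposure: 24 h. Detection: reporter mRNA via RT-PCR/CE fluorescence; bidirectional fitting, DMSO-referenced.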

[7] = ATG_RORE_CIS: Attagene CIS-FACTORIAL HepG2 Assay for human RAR-related Orphan Receptor Element (RORE) (AID 2282959); conditions: HepG2 Attagene cis-factorial RORE reporter, mRNA; actives raise or lower the signal
How it was run: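 Fluorescence intensity of reporter-specific cDNA fragments, separated by capillary electrophoresis, gives the signal. Source: HepG2 liver cells transiently transfected with cis-element reporters and exposed 24 h; DMSO-normalized bidirectional fit.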

[8] = ATG_Sox_CIS: Attagene CIS-FACTORIAL HepG2 Assay for human SRY-box transcription factor (SOX) (AID 2282960); conditions: HepG2 Attagene cis-factorial SOX reporter, mRNA; actives raise or lower the signal
How it was run: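 After 24 h of chemical treatment, transfected HepG2 reporter cells are lysed for total RNA. Transcript levels come from RT-PCR with labelled primer extension and capillary electrophoresis, analysed bidirectionally versus DMSO.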

[9] = target: Transcription factor Sp1 (Homo sapiens) (UniProt P08047); test: ATG_Sp1_CIS: Attagene CIS-FACTORIAL HepG2 Assay for human Specificity Protein 1 (Sp1) (AID 2282961); conditions: HepG2 Sp1 cis-reporter transcription, actives raise or lower the signal
Transcription factor Sp1 (Homo sapiens), sequence (P08047 whole entry, looked up): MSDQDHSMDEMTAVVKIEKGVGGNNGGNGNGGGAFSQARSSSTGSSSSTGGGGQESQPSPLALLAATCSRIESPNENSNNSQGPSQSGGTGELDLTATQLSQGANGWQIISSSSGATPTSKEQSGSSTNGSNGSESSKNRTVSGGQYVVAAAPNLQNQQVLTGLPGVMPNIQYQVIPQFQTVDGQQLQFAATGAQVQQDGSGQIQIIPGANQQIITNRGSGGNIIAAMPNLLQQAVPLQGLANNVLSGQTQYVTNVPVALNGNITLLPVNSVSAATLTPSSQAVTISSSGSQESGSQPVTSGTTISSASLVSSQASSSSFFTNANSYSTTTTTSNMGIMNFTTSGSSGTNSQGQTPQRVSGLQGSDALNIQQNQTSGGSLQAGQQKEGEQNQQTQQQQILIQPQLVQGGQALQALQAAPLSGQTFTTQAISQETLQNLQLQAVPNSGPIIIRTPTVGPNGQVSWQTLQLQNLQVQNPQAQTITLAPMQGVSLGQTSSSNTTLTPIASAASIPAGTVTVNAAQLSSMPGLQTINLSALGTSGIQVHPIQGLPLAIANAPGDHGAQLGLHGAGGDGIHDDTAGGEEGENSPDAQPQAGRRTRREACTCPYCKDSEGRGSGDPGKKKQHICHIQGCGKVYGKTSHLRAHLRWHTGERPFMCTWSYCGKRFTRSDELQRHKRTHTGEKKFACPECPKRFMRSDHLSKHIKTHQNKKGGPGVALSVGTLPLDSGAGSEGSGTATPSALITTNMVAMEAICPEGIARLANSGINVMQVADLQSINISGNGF
How it was run: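 Sp1-driven reporter mRNA, read as capillary electrophoresis fluorescence after RT-PCR, in transiently transfected HepG2 cells dosed for 24 h; signal change in either direction relative to DMSO.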

[10] = ATG_SREBP_CIS: Attagene CIS-FACTORIAL HepG2 Assay for human Sterol Regulatory Element Binding (SREBP) (AID 2282962); conditions: HepG2 Attagene cis-factorial SREBP reporter, mRNA; actives raise or lower the signal
How it was run: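 Twenty-four hours after chemical dosing of transfected HepG2 cultures, reporter RNA was converted to cDNA, amplified, end-labelled with 6-FAM and resolved by capillary electrophoresis. Responses were fitted relative to DMSO.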

[11] = target: Signal transducer and activator of transcription 3 (Homo sapiens) (UniProt P40763); test: ATG_STAT3_CIS: Attagene CIS-FACTORIAL HepG2 Assay for human Signal Transducer and Activator of Transcription 3 (STAT3) (AID 2282963); conditions: HepG2, Attagene cis-factorial STAT3 reporter transcription; actives raise or lower the signal
Signal transducer and activator of transcription 3 (Homo sapiens), sequence (P40763 whole entry, looked up): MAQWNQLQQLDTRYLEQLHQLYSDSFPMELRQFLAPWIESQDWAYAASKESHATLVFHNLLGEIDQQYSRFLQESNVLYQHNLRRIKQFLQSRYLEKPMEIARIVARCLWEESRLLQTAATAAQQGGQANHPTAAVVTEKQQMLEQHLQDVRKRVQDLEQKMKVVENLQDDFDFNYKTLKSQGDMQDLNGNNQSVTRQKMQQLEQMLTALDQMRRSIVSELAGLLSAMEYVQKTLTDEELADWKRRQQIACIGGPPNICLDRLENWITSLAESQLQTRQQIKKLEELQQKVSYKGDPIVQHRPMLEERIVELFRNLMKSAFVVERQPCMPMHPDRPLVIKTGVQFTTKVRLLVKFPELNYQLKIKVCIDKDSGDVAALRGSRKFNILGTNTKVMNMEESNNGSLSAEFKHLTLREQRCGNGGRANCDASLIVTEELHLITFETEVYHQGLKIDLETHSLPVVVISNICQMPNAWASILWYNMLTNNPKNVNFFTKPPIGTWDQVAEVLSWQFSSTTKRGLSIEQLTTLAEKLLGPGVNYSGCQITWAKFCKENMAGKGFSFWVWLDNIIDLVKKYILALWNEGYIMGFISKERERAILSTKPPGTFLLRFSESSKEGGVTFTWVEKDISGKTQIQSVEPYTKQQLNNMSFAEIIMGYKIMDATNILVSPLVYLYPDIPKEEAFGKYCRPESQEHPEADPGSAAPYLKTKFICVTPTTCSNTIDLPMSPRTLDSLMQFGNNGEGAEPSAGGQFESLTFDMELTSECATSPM
How it was run: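 After a 24 h compound incubation, total RNA from MRTU-transfected HepG2 cells was converted to cDNA and reporter sequences PCR-amplified, labelled and profiled by capillary electrophoresis. Gain and loss of signal were referenced to DMSO.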

[12] = ATG_TA_CIS: Attagene CIS-FACTORIAL HepG2 Assay for human TA Basal Promoter (AID 2282964); conditions: HepG2 Attagene CIS-factorial TA basal promoter reporter; actives raise or lower the signal
How it was run: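 Transfected HepG2, 24 h compound exposure; RNA → RT-PCR → FAM primer extension → HpaI cut → CE fluorescence. Gain/loss-of-signal fitted against DMSO negative control. Background-control readout.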

[13] = ATG_TCF_b_cat_CIS: Attagene CIS-FACTORIAL HepG2 Assay for human T-Cell-Factor with beta-catenin (TCF/b-cat) (AID 2282965); conditions: HepG2 TCF/beta-catenin cis-reporter transcription, actives raise or lower the signal
How it was run: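 Measured: reporter mRNA in HepG2 transiently transfected with cis-promoter reporter units, 24 h after chemical addition. Fitting was bidirectional, DMSO as negative control.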

[14] = ATG_TAL_CIS: Attagene CIS-FACTORIAL HepG2 Assay for human TAL Basal Promoter (AID 2282966); conditions: HepG2 Attagene cis-factorial TAL promoter reporter; actives raise or lower the signal;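 note: background control endpoint measuring basal TAL promoter reporter mRNA not a specific factor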
How it was run: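 RT-PCR plus capillary electrophoresis quantifies reporter mRNA induction in transiently transfected HepG2 cells after 24 h chemical treatment. DMSO serves as negative control and baseline for bidirectional fitting.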

[15] = ATG_TGFb_CIS: Attagene CIS-FACTORIAL HepG2 Assay for human Transforming Growth Factor (TGF) (AID 2282967); conditions: HepG2 Attagene CIS TGFb reporter, mRNA transcription; actives raise or lower the signal
How it was run: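 Readout: fluorescently labeled reporter cDNA fragments resolved by capillary electrophoresis after RT-PCR. Transfected HepG2 cells dosed for 24 h; endogenous TF activity at TGFB1-linked cis element; gain or loss fitted relative to DMSO.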

[16] = ATG_VDRE_CIS: Attagene CIS-FACTORIAL HepG2 Assay for human Vitamin D Receptor Element (VDRE) (AID 2282968); conditions: HepG2 VDRE cis-reporter transcription, actives raise or lower the signal
How it was run: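 In transiently transfected HepG2 liver cells, gain or loss of reporter mRNA after 24 h exposure is scored relative to DMSO, using fluorescence detection by capillary electrophoresis of RT-PCR products.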

[17] = ATG_MRE_CIS: Attagene CIS-FACTORIAL HepG2 Assay for human Metal Responsive Element (MRE) (AID 2282954); conditions: HepG2 MRE cis-reporter transcription, Attagene multiplex; actives raise or lower the signal
How it was run: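 After a 24 h chemical exposure, transiently transfected HepG2 cells yield RNA whose reporter sequences are amplified, FAM-labelled and sized by capillary electrophoresis. Curves are fitted bidirectionally relative to DMSO.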

[18] = ATG_PPRE_CIS: Attagene CIS-FACTORIAL HepG2 Assay for human Peroxisome Proliferator-activated Response Element (PPRE) (AID 2282958); conditions: HepG2 PPRE cis-element reporter, Attagene transcription factor profiling; actives raise or lower the signal
How it was run: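 Multiplexed reporter transcription units under cis-regulatory promoters were transfected into HepG2 cells to capture endogenous factor activity. A 24 h incubation preceded RNA isolation and fluorescent RT-PCR fragment analysis.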

[19] = target: Estrogen receptor (Homo sapiens) (UniProt P03372); test: ATG_ERa_TRANS: Attagene TRANS-FACTORIAL HepG2 Assay for human Estrogen Receptor alpha (ERa) (AID 2282970; active = hit-call score of the fitted dose curve at least 0.9, where 1 is the maximum); conditions: HepG2 Attagene TRANS ERa GAL4 reporter, mRNA
Estrogen receptor (Homo sapiens), sequence (P03372 whole entry, looked up, the tested form may be a part): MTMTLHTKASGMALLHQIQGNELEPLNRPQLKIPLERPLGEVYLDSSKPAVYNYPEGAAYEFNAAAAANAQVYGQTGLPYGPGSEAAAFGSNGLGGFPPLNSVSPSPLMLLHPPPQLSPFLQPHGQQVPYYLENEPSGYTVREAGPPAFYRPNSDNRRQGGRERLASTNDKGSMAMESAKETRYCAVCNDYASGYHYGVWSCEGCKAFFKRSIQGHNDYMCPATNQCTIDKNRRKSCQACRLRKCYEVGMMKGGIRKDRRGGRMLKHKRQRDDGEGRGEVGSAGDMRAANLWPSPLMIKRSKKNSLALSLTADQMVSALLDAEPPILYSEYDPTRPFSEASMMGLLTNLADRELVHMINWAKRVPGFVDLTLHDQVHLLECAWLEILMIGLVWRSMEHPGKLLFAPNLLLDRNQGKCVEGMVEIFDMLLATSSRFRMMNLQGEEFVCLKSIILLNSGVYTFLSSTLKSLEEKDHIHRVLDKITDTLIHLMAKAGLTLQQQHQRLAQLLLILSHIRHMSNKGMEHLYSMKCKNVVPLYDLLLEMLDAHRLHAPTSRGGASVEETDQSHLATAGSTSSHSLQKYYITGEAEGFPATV
How it was run: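 Cells: HepG2, transiently transfected. Construct: GAL4-UAS reporter units regulated by exogenous NR-Gal4 chimeras. Time: 24 h. Detection: reporter mRNA by RT-PCR, capillary electrophoresis, fluorescence. Baseline: DMSO, upward fitting.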

[20] = target: Nuclear receptor subfamily 1 group I member 3 (Homo sapiens) (UniProt Q14994); test: ATG_CAR_TRANS: Attagene TRANS-FACTORIAL HepG2 Assay for human Constitutive Androstane Receptor (CAR) (AID 2282969; active = hit-call score of the fitted dose curve at least 0.9, where 1 is the maximum;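 note: activators raise reporter mRNA above DMSO so AC50 marks induction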); conditions: HepG2 Attagene TRANS-FACTORIAL CAR reporter
Nuclear receptor subfamily 1 group I member 3 (Homo sapiens), sequence (Q14994 whole entry, looked up, the tested form may be a part): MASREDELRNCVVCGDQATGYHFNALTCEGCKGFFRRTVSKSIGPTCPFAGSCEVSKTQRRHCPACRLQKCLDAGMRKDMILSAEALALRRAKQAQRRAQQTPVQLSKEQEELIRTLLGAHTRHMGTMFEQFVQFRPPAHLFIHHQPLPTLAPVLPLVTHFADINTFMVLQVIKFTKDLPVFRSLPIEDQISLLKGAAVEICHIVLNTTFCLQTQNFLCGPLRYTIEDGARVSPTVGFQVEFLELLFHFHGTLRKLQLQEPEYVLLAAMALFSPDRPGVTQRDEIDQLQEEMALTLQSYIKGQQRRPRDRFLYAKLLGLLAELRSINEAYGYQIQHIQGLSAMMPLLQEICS
How it was run: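 Readout is reporter mRNA induction, quantified by fluorescent primer extension and capillary electrophoresis after RT-PCR. Cells were HepG2 transiently carrying chimeric NR-Gal4 constructs with GAL4-UAS reporters, treated for 24 h; activity scored upward from DMSO.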

Measured: AC50

CCCCCCCCBr
not listed: [17] | [18] | [19] | [20]
inactive: all other assays above

CN(C)CCN(C)C
not listed: [3] | [4] | [20]
inactive: all other assays above

CC(C=O)Cc1ccc2c(c1)OCO2 (centres undefined)
active: [6] 17 µM
not listed: [1] | [16] | [19] | [20]
inactive: all other assays above

COC(=O)Nc1cccc(OC(=O)Nc2cccc(C)c2)c1
not listed: [3] | [16] | [19] | [20]
inactive: all other assays above

C#C[C@]1(O)CC[C@H]2[C@@H]3CCC4=CC(=O)CC[C@]4(C)[C@H]3CC[C@@]21C
not listed: [1] | [16] | [19] | [20]
inactive: all other assays above

CCCCCCCCCCCCc1cccc(S(=O)(=O)O)c1
active: [6] 17.9 µM
not listed: [3] | [7] | [16] | [18] | [19]
inactive: all other assays above

CCC[N+](CCC)(CCC)CCC
not listed: [3] | [16] | [19] | [20]
inactive: all other assays above

C=CCCl
active: [6] 100 µM
not listed: [5] | [17] | [19] | [20]
inactive: all other assays above

CN(C)c1ccc(N=O)cc1
active: [3] 25.4 µM
not listed: [17]
inactive: all other assays above

Cc1cc(-c2cc(C)c(N)c(C)c2)cc(C)c1N
active: [6] 26.5 µM
not listed: [1] | [11] | [17]
inactive: all other assays above

O=C1C[C@@H]2OCC=C3CN4CC[C@]56c7ccccc7N1[C@H]5[C@H]2[C@H]3C[C@H]46
active: [6] 44.6 µM and 10.9 µM
not listed: [1] | [16] | [18] | [19] | [20]
inactive: all other assays above

O=c1[nH]c2ccccc2n1C1CCN(CCCC(c2ccc(F)cc2)c2ccc(F)cc2)CC1
active: [10] 3.71 µM
not listed: [1] | [4] | [12] | [18] | [20]
inactive: all other assays above
